This is a sample that favours compounds with a hit; in the whole collection about 4.5% have one here.
FBA Mtb inh: inhibits M. tuberculosis FBA enzyme. AID 588726. purified M. tuberculosis FBA, fluorescence read-out. hit rate 2.3% among 360,000. inhibition, % at 1 µM
Target sequence (P9WQA3 whole entry, looked up): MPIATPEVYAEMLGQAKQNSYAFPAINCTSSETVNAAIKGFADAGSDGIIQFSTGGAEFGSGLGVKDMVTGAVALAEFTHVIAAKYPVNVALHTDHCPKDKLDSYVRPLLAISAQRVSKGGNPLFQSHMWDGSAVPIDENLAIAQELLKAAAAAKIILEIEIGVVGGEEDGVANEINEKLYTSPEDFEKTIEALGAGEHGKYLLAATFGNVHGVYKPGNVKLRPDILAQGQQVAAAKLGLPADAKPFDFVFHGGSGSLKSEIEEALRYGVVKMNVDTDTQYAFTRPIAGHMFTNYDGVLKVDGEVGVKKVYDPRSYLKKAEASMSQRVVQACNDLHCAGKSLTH
GDH-TPI counter-1: counter-screen for M. tuberculosis FBA inhibitors: GDH-TPI coupled enzymes; AID 588335; inhibition, % at 4.8 µM; hit rate 1.2% among 360,000; GDH-TPI coupled enzyme counterscreen, NADH absorbance; in the data active means inhibition above about 30%
BJeLR lethal: kills HRASV12-expressing BJeLR cells. inhibition, % (concentration not given with the values). hit rate 0.17% among 300,000. BJeLR (HRASV12) viability, CellTiter-Glo ATP luminescence, 48 h; in the data active means inhibition above about 50%
PrP UTR inh: inhibition of PrP 5' UTR reporter expression | cell-based PrP 5' UTR mRNA reporter, plate reader | inhibition, % (concentration not given with the values) | hit rate 0.35% among 340,000 | AID 488862; in the data active means inhibition above about 52%
PfHsp40 rescue: compounds rescuing yeast from Plasmodium falciparum HSP40 toxicity. S. cerevisiae expressing PfHsp40, growth rescue, ATP luminescence. growth rescue, % at 12.5 µM. hit rate 0.68% among 340,000. AID 504582; in the data active means growth rescue above about 28%, passing the limit was not always enough;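 further: yeast W303a lacking pdr1 and pdr3 grown in galactose medium; growth measured after three days at 30 °C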
PrPC TRFRET: cell surface PrPC inhibition, primary TR-FRET screen. P04156. TR-FRET read-out. inhibition, % at 13.8 µM. hit rate 0.43% among 370,000; in the data active means inhibition above about 24%
Mtb FBA confirm: Mtb FBA inhibition, confirmed | shares compounds with FBA Mtb inh | hit rate 78% among 5,600 | purified M. tuberculosis FBA, fluorescence read-out | inhibition, % at 1 µM | AID 651616
GDH-TPI counter-2: GDH-TPI inhibition counter-screen for FBA inhibitors | hit rate 81% among 5,600 | shares compounds with FBA Mtb inh | GDH-TPI coupled enzyme counterscreen, fluorescence | inhibition, % at 1 µM; in the data active means inhibition above about 10%
Large screens that a line does not name were inactive (follow-up assays come after a bar, where shown). Unless noted, no stated cut-off is given here; in the data, active means inhibition above about 27%; inactive means the rest.

Cn1c(=O)oc(=O)c2ccccc21	FBA Mtb inh 94 (no result: BJeLR lethal) | Mtb FBA confirm 135 | GDH-TPI counter-2 116
CCN(CC(=O)Nc1ccc2c(c1)OCCO2)S(=O)(=O)c1cccs1	FBA Mtb inh 39.2 | Mtb FBA confirm 75.1 | GDH-TPI counter-2 70.8
Cc1ccc(NC(=S)Nc2ccccn2)cc1C	none
COC(c1ccccc1)c1nnc(CCC(=O)N(C)CCCC2CCCC2)o1 (stereo not given)	FBA Mtb inh 28.3 | Mtb FBA confirm 123.3 | GDH-TPI counter-2 100.0
c1ccc(N2CC3CCc4ccccc4C3=N2)cc1 (stereo not given)	FBA Mtb inh 58 | Mtb FBA confirm 46 | GDH-TPI counter-2 31
Nc1cc(-c2ccc(Br)cc2)nc2cc(-c3ccccc3)nn12	none
O=c1[nH]c(=O)n(Cc2ccccc2)c2nc(-c3ccco3)cc(C(F)(F)F)c12	FBA Mtb inh 27 | Mtb FBA confirm 72 | GDH-TPI counter-2 64
COc1ccc(-c2oc3cccnc3c2/C=C/c2ccc(OC)c(OC)c2)cc1	FBA Mtb inh 93.5 | Mtb FBA confirm active | GDH-TPI counter-2 195.2
CCc1cc(=O)oc2cc(OCC(=O)NCCN3CCOCC3)c(Cl)cc12	none
Cc1nc2cc3ccccc3cc2c(=O)[nH]1	FBA Mtb inh 67.3 | Mtb FBA confirm inactive | GDH-TPI counter-2 inactive
Cc1nc(N2CCN(C(=O)C3CCCCC3)CC2)c2c3c(sc2n1)CCCC3	none (no result: FBA Mtb inh, GDH-TPI counter-1, BJeLR lethal, PrP UTR inh, PfHsp40 rescue)
O=C(OCC(=O)N1CCc2ccccc2C1)c1ccc(O)cc1	none (no result: BJeLR lethal)
COc1ccccc1C(=O)NC1CCCCN(Cc2ccc(OC(F)(F)F)cc2)C1=O (stereo not given)	none (no result: FBA Mtb inh, GDH-TPI counter-1, BJeLR lethal, PrP UTR inh, PfHsp40 rescue)
COc1cccc(C(=O)Nc2ccc(-c3nc4ccccc4o3)c(O)c2)c1	FBA Mtb inh 43.2, GDH-TPI counter-1 33.1 | Mtb FBA confirm 46.2 | GDH-TPI counter-2 33.0
CC(C)Oc1ccccc1/C=N/NC(=O)C1CC1	none (no result: PrP UTR inh, PfHsp40 rescue)
CC1(C)CC(=O)C2=C(C1)OC1OC(=O)CC21C (stereo not given)	none
COc1ccc(C#Cc2ccc3c(=O)c4ccccc4n(C)c3c2)cc1	none (no result: FBA Mtb inh, GDH-TPI counter-1, PrPC TRFRET)
CCOc1ccc(-c2nc(C#N)c(NC3CC3)o2)cc1	FBA Mtb inh 96 (no result: PrPC TRFRET) | Mtb FBA confirm inactive | GDH-TPI counter-2 inactive
COC(=O)c1scc2c(=O)cc(C(F)(F)F)[nH]c12	FBA Mtb inh 29.4 | GDH-TPI counter-2 active
CS(=O)(=O)c1ccc2nc(NC(=O)c3ccc(NS(=O)(=O)c4ccc(F)c(F)c4)cc3)sc2c1	FBA Mtb inh 71.0, GDH-TPI counter-1 59.8 | Mtb FBA confirm 79.0 | GDH-TPI counter-2 81.8
CCOC(=O)c1ccccc1NC1CC(=O)N(c2ccccc2C)C1=O (stereo not given)	FBA Mtb inh 102 | Mtb FBA confirm 135 | GDH-TPI counter-2 139
CCc1cc(=O)oc2cc(C)cc(OCC(=O)NCCCn3ccnc3)c12	FBA Mtb inh 61 | Mtb FBA confirm active | GDH-TPI counter-2 active
CNC(=O)C(C#N)(Cc1cc(C(C)=O)ccc1OC)Cc1cc(C(C)=O)ccc1OC	FBA Mtb inh 37 | Mtb FBA confirm inactive | GDH-TPI counter-2 inactive
CNC(=O)c1sc(-c2cccnc2)nc1C	none
c1ccc(-c2oc3ncnc(NCCCN4CCOCC4)c3c2-c2ccccc2)cc1	FBA Mtb inh 48.1 | Mtb FBA confirm inactive | GDH-TPI counter-2 inactive
COC(=O)C1(C)Nc2ccccc2C(=O)N1c1ccccc1OC (stereo not given)	FBA Mtb inh 29 | Mtb FBA confirm 86 | GDH-TPI counter-2 56
O=C(CN1C(=O)NC2(CCCC2)C1=O)OCCOc1ccccc1Cl	none
CCc1cc2c(=O)c(-c3ccc4c(c3)OCCO4)coc2c(CN2CCCCC2C)c1O (stereo not given)	FBA Mtb inh 45 | Mtb FBA confirm 70 | GDH-TPI counter-2 70
CC1=C(C(=O)OC(C)C)C(c2ccc3c(c2)OCO3)NC(=O)N1 (stereo not given)	none
Cc1ccc(-n2ncc3c(N4CCCC4)ncnc32)c(C)c1	none
Cc1cc(C)cc(Cn2c3ccc(NC(=S)NC4CCCCC4)cc3c(=O)n2C)c1	none (no result: BJeLR lethal, PrP UTR inh, PfHsp40 rescue)
